Bioassay records (PubChem)
uPA surface inh: blocks generation of uPA at the cell surface. cell surface uPA generation assay, qHTS. Potency, µM (series often up to 38.3 µM), without a hit: at the top dose activity change, negative = inhibition, hits mostly inhibitors. 330,000 tested, 0.31% active; active means well fitted inhibition curve with a large enough effect; inconclusive means small, poorly fitted or top-dose-only effect; inactive means no such curve, though single readings can be large or run the other way; tested in mouse RAW 264.7 cells; further: potency means the concentration at half of the fitted maximal effect; on the % scale 0 is the no-effect control and ±100 the full control effect; nearly all actives have a fitted effect of over 55% in size
TCR act: T cell receptor activation; primary human leukocytes, anti-CD3, IL-2 HTRF, 48 h; Potency, µM (highest dose often 9.22 µM), for inactives: top-dose activation of IL-2 secretion, most hits filed as activators; 330,000 tested, under 10 active; further: % of control where 0% means no effect
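48 hr co-incubation of compounds, a-CD3 beads and primary human leukocytes; IL-2 quantified homogeneously by HTRF with anti-IL-2 K and d2 conjugates.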
BRCA1 expr up: increases BRCA1 expression. MCF7-BRCA1-FFLuc reporter, luminescence, 48 h; response scale: scaled: vehicle 0%, 10 µM genistein 100%. Potency, µM (doses to about 46.1 µM), inactives show at the top dose activation, usual class: activators. 380,000 tested, 1.1% active; further: potency means the concentration at half of the fitted maximal effect; nearly all actives have a fitted effect of over 80% in size
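Using MCF7 cells harboring a BRCA1 firefly luciferase reporter, plated 2 h before compound pinning, the screen measured luminescence after 48 h incubation. Responses were normalized to DMSO and 10 microM genistein, then fitted for concentration-effect.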
p53 reactivation: mutant p53 re-activation in reporter cells; 320,000 tested, 0.063% active; Potency, µM (doses to about 92.2 µM), inactives show at the highest dose activity change, positive = activation, actives largely listed as activators; H1299 p53-A138V BP100-luciferase reporter, luminescence, 24 h; further: potency means the concentration at half of the fitted maximal effect; % of control where 0% means no effect; nearly all actives have a fitted effect of over 45% in size
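H1299 (p53-null), stable ts p53-A138V + BP100-Luc; 1000 cells/well, Opti-MEM/10% FBS; cpd 4 pt, 1:5; 24 h, 37 deg C, 5% CO2; detection reagent 10 min RT; luminescence.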
IL2 activator: activators of IL-2. IL-2 activation reporter assay, cell-based qHTS; stimulated with anti-CD3/CD4/CD28 beads; in transgenic mouse T cells. activation, % (series mostly up to about 46 µM). 360,000 tested, 0.065% active; in the data active means activation above about 50%; inconclusive means mostly about 30% to 49%; further: 0% is about no effect
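Screening format: compound pinned onto unstimulated transgenic mouse T cells, 60 min incubation, then anti-CD3/anti-CD4/anti-CD28 bead stimulation for 18 hours at 37 degrees C, followed by EGFP and DsRed detection.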
* = called active by the depositor; ? = inconclusive; / = no result given; ! = a repeat was not active; [ ] = remark or other dose. Only some compounds are listed: those with a hit (about 1.4% of all), similar ones and a draw of the others. Unless noted, the call rests on the fitted dose curve; in most records, active means well fitted curve in the direction sought with a large enough effect; inconclusive means small, poorly fitted or top-dose-only effect, or another doubt; inactive means no such curve, though single readings can be large; an effect the other way counts as inactive or inconclusive.

SMILES | uPA surface inh | TCR act | BRCA1 expr up | p53 reactivation | IL2 activator
CCCc1ccc(-c2cc(C(=O)NN3CCOCC3)c3ccccc3n2)cc1 | / | -6% | 14µM* | 6% | 1
Cc1ccc(Nc2nc(NCc3ccco3)nc3nccnc23)c(C)c1 | / | / | -16% | / | /
Cc1ccc(OCc2cc(C(=O)N3CCN(C)C[C@@H]3c3ccccc3)no2)cc1C | -15% | -30% | ? | 22% | -5
O=[N+]([O-])c1ccc(O)c(C=Nc2ccc3c(c2)OCCO3)c1 | -1% | -3%[46.1 µM] | 11µM* | ? | 1
Cc1ccc(S(=O)(=O)c2cnc(SC(C)C(=O)Nc3ccccc3)[nH]c2=O)cc1 (centres undefined) | / | / | 17% | / | /
CC(=O)Nc1cccc(C(=O)OCC(=O)c2ccccc2Cl)c1 | 5% | 3% | ? | -1% | -4
Cc1ccc(-c2cc3cccc[n+]3cc2-c2ccc(C)cc2)cc1 | 10µM* | 2%[46.1 µM] | -84% | -18% | -4
CC(=O)Nc1ccc(-c2csc(Nc3ncccn3)n2)cc1 | 1% | -1% | 3.5µM* | 11% | 3
Cc1nnnn1/C(=C\c1ccccc1)C(=O)OCC(=O)Nc1cccc(S(=O)(=O)N(C)C)c1 | 8.9µM* | 0% | -27% | -44% | 0
CCc1cnc2ccccc2c1/C=C/c1ccc(N(C)C)cc1 | / | / | -58% | / | /
O=C(Nc1ccccc1O)c1ccc(NC(=O)C2CC2)cc1 | -6% | 3% | 1.8µM* | ? | -4
Cc1cc(C(=O)N/N=C/c2cc(N=Nc3ccccc3)ccc2O)n[nH]1 | -19% | -1%[46.1 µM] | -68% | 13µM* | 0
COc1ccc(NC(=O)C2CCCN2S(=O)(=O)c2ccc3c(c2)CCCC(=O)N3)cc1Cl (centres undefined) | / | / | -24% | / | /
CCOC(=O)c1sc(Nc2ccccc2Cl)nc1C | -24% | -1% | 8.9µM* | 8% | -1
COc1ccccc1NC(=O)Nc1nnc(CC(=O)Nc2ccccc2)s1 | / | / | / | 5% | /
Cc1ccc(N=C2NC(=O)/C(=C/c3cccn3C)S2)cc1C | -4% | 1% | 2% | 3% | 4
Cc1cccc2c(=O)c(C(=O)NCc3cccs3)c[nH]c12 | -9% | 0% | 13µM* | / | -1
Clc1ccc(-c2cn3c(n2)-c2ccccc2C3)cc1Cl | 10µM* | -1%[46.1 µM] | -7% | / | -3
c1ccc(N2CCN(c3nc4cc5c(cc4s3)OCO5)CC2)cc1 | 1% | -8% | 4µM*! | ? | 0
Cc1cc(N)ccc1-n1nc2ccccc2n1 | -1% | -10% | 2% | / | 1
COc1cccc(C(=O)Nc2sc3c(c2C#N)CCN(C(C)=O)C3)c1 | 0.4µM* | -11% | -6% | 6% | -3
COc1ccc(Oc2cnc3ccccc3n2)cc1 | 3% | -5% | 11µM* | 8% | 0
CCOc1cccc(C2C=C(c3ccc4c(c3)OCO4)NC(c3ccc(Br)cc3)N2)c1O (centres undefined) | / | / | -24% | / | /
O=C(Cc1cccs1)Nc1ccc(-c2nnc(-c3ccccc3)o2)cc1 | 3% | -1% | -15% | / | -2
Cc1ccc(S(=O)(=O)N2CCN(c3nc(-c4cccs4)nc4cccnc34)CC2)cc1 | / | / | 0% | / | /
SMILES | uPA surface inh | TCR act | BRCA1 expr up | p53 reactivation | IL2 activator
Cc1ccc(C2=N/C(=C\N3CCCCC3)C(=O)O2)cc1 | / | -1% | ? | 17% | -2
CN(C)c1ccc(/C=C2\C=Cc3ccccc32)cc1 | / | / | 3.5µM* | / | /
O=C(Nc1ccc(OC(F)(F)F)cc1)C1CCN(S(=O)(=O)c2ccc3[nH]c(=O)ccc3c2)CC1 | / | / | 0% | / | /
Nc1ccc2c(c1)C=C/C2=C\c1ccccc1 | / | / | 4µM* | / | /
Cc1nn(-c2ccccc2)c(C)c1C(=O)OCC(=O)Nc1ccccc1 | -8% | 1% | -3% | ? | 5
NCc1cn(Cc2ccccc2)nc1-c1ccccc1 | / | / | 26% | / | /
CN(c1nc(-c2ccc(Br)cc2)cs1)C1CCS(=O)(=O)C1 (centres undefined) | 6% | 2% | 11µM* | ? | 0
Cc1c(C(=O)Nc2ccccc2)cnn1-c1ccccc1 | ? | 5% | ? | / | 2
CCc1ccc(NC(=O)CN2C(=O)C3(SCC(=O)N3c3ccccc3)c3ccccc32)cc1 (centres undefined) | / | / | -40% | / | /
Cc1[nH]n(-c2ccc(Br)cc2)c(=O)c1/C=N/NC(=O)c1ccccc1 | 6.3µM* | / | -51% | -13% | 0
